# Assay results published in the supplement of paper PMC12636033.
# ± gives the standard deviation of the averaged measurements. Whole data set: some 33,000 sequences, median “E-score (rank enrichment, -0.5 to 0.5)” near -0.0068, cut for the highest 2% near 0.24. This is one part of a sample in which the highest values are shown more often than they occur.
# Tested on: muMax20 (Max(13-93) K31hArg/K57hArg, M65Nle)
# Test: PBM 8-mer E-score (E-score (rank enrichment, -0.5 to 0.5)); higher = stronger preferential binding
# Description: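 Protein binding microarray (universal PBM chip covering all 10-mers in fixed probe flanks) with chemically synthesized human Max(13-93) bHLH-LZ analogs (not full-length Max) bearing noncanonical residues (hArg, Tha, Aib, Nle at 65) and aromatic Cys staples. Read-out per 8-mer (and its reverse complement): E-score (rank-based enrichment, -0.5 to 0.5) and Z-score of median probe intensity.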
row,Sequence,PBM 8-mer E-score
1,ATGTCTAC,-0.0533 ± 0.013
2,AACACGTG,0.481 ± 0.017
3,ATTCTTTC,0.176 ± 0.02
4,CGTTGGGA,-0.0152 ± 0.0038
5,ACACAAAC,0.25 ± 0.056
6,CACGCGAA,0.0636 ± 0.033
7,CTCCCGAC,-0.0892 ± 0.047
8,AACCAGTT,0.0717 ± 0.038
9,AACTGTAG,-0.00575 ± 0.073
10,ATAACATC,0.249 ± 0.13
11,AATATGTG,0.28 ± 0.094
12,GCATGCAA,0.147 ± 0.034
13,GATAATAA,0.164 ± 0.034
14,GGGTCGAC,-0.00629 ± 0.1
15,ATTAACAA,0.246 ± 0.052
16,AGAATAAT,0.116 ± 0.05
17,CCCCCGAC,-0.232 ± 0.054
18,AGACAATG,0.0426 ± 0.00081
19,ATTATAAA,0.296 ± 0.053
20,GTATAATA,0.247 ± 0.093
21,CACGCGGA,0.289 ± 0.066
22,TCACTCAA,0.0768 ± 0.022

row,Sequence,PBM 8-mer E-score
1,ACATCGTA,0.101 ± 0.015
2,ACTAACAC,0.0454 ± 0.029
3,AACCCCCA,-0.337 ± 0.0059
4,CGGGGGGA,-0.222 ± 0.029
5,AGAAAAAA,0.231 ± 0.056
6,TGGTACAA,0.253 ± 0.084
7,AAGTCACT,0.24 ± 0.12
8,GCCCATTA,-0.0555 ± 0.034
9,AACGGAGT,-0.013 ± 0.052
10,ATGATTAA,0.169 ± 0.049
11,TAGTATCA,0.131 ± 0.033
12,CATATAAG,0.154 ± 0.076
13,ATGTAATG,0.2252 ± 0.0016
14,CAACGGCC,-0.206 ± 0.059
15,CAATCTTC,-0.0387 ± 0.0054
16,AATTAGCA,0.159 ± 0.046
17,AACAAGTT,0.0361 ± 0.093
18,CCACGTGG,0.475 ± 0.032
19,CTGATTAA,0.0981 ± 0.079
20,AGTTATAC,0.143 ± 0.075
21,ATTATATG,0.251 ± 0.03
22,CTAAAGCA,0.0825 ± 0.012

row,Sequence,PBM 8-mer E-score
1,CCAAGTGA,-0.0263 ± 0.0041
2,CAGCGGCG,-0.0966 ± 0.073
3,CCCAATTA,0.187 ± 0.097
4,ATCAATTA,0.229 ± 0.068
5,ATCTACAA,0.126 ± 0.062
6,ATTATAAG,0.115 ± 0.13
7,ACGTTCCT,0.0666 ± 0.011
8,TAGTGTGA,0.15 ± 0.12
9,CCCTGCAC,-0.03728 ± 0.00027
10,CTTGAGTC,-0.0129 ± 0.11
11,ATCAAGCA,0.012 ± 0.021
12,TGTATTAA,0.184 ± 0.096
13,CATATTAC,0.0522 ± 0.03
14,ATCAAAAT,0.0188 ± 0.1
15,GTGGCACA,0.137 ± 0.017
16,GAGTCCAA,-0.159 ± 0.12
17,CTACTACA,0.146 ± 0.08
18,AGTTAGTA,0.27 ± 0.033
19,ATCTAGTA,-0.00587 ± 0.017
20,ATGGATCG,-0.294 ± 0.055
21,CAAATACC,0.0739 ± 0.027
22,AGTGAGGG,-0.0244 ± 0.062

row,Sequence,PBM 8-mer E-score
1,AATAACAT,0.256 ± 0.028
2,CTACCGAA,-0.1 ± 0.022
3,ATAGGACC,-0.0994 ± 0.04
4,TCCCTAGA,-0.0505 ± 0.13
5,CCACGTGA,0.43 ± 0.082
6,ACTATATG,0.191 ± 0.089
7,AATACACT,0.188 ± 0.042
8,CACGCGTC,0.208 ± 0.048
9,TGATATAA,0.211 ± 0.09
10,CGTACCCC,0.134 ± 0.012
11,CATGCATG,0.3719 ± 0.0024
12,CAGATCTC,-0.176 ± 0.038
13,ACATGGTA,0.287 ± 0.017
14,GGATAGAA,0.123 ± 0.013
15,CATAATAA,0.216 ± 0.021
16,AATCCTGA,-0.167 ± 0.053
17,AGATGTTG,-0.125 ± 0.12
18,AGGAAGTG,-0.0996 ± 0.0079
19,CCGAAAAG,0.0771 ± 0.15
20,TCTCGACA,-0.0258 ± 0.011
